# Values joined by “and” are separate entries in the source; they are usually repeats but may differ in a detail not shown here. Identical values can stand only once. Active and inactive are the calls of the source. How the source made its calls: active means hit-call score of the fitted dose curve at least 0.9, where 1 is the maximum; inactive means score below 0.9.
# Experiments:
# [1] = read-out: Monokine induced gamma interferon (MIG), CXCL9 (gene 4283); test: BSK_KF3CT_MIG: BioMAP Diversity Plus: KF3CT Assay for Monokine induced gamma interferon (MIG) Biomarker Activity (AID 2284248); conditions: primary human keratinocytes with fibroblasts
# Method in brief: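 Parallel cultures were stained with SRB (560 nm) to check cytotoxicity. MIG was quantified by ELISA in a primary human skin keratinocyte/fibroblast co-culture 24 h post-dosing, with gain of signal fitted relative to DMSO.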
# [2] = read-out: Collagen I, COL1A1 (gene 1277); test: BSK_hDFCGF_CollagenI: BioMAP Diversity Plus: hDFCGF Assay for Collagen I Biomarker Activity (AID 2284250); conditions: primary human foreskin fibroblasts
# Method in brief: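 Primary human foreskin fibroblasts (hDFCGF system) exposed to chemical for 24 h; Collagen I measured by ELISA. Activity fitted in the positive direction relative to DMSO baseline, with SRB total-protein staining in parallel cultures for overt cytotoxicity.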
# [3] = read-out: Interferon-inducible T-cell alpha chemoattractant (ITAC), CXCL11 (gene 6373); test: BSK_hDFCGF_ITAC: BioMAP Diversity Plus: hDFCGF Assay for Interferon-inducible T-cell alpha chemoattractant (ITAC) Biomarker Activity (AID 2284251); conditions: primary human foreskin fibroblasts
# Method in brief: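 Fibroblasts (human foreskin, primary) are treated with chemical, cultured 24 h, then assayed for I-TAC by ELISA. Overt toxicity is checked in parallel cultures by sulforhodamine B staining of total protein at the same time point.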
# [4] = read-out: Interleukin-8 (IL8), CXCL8 (gene 3576); test: BSK_KF3CT_IL8: BioMAP Diversity Plus: KF3CT Assay for Interleukin-8 (IL8) Biomarker Activity (AID 2284254); conditions: primary human keratinocytes with fibroblasts
# Method in brief: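 IL-8 by ELISA in primary human skin co-culture (keratinocytes plus fibroblasts) 24 h post-dose, DMSO as baseline. Cytotoxicity assessed in parallel by sulforhodamine B total-protein staining.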
# [5] = read-out: Collagen I, COL1A1 (gene 1277); test: BSK_MyoF_CollagenI: BioMAP Diversity Plus: MyoF Assay for Collagen I Biomarker Activity (AID 2284238); conditions: primary human lung fibroblasts
# Method in brief: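 Collagen I levels measured by ELISA on human lung fibroblast cultures 24 h post-dosing, with curve fitting in the positive direction relative to DMSO; SRB staining of parallel wells marked cytotoxicity.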
# [6] = read-out: Collagen III, COL3A1 (gene 1281); test: BSK_MyoF_CollagenIII: BioMAP Diversity Plus: MyoF Assay for Collagen III Biomarker Activity (AID 2284239); conditions: primary human lung fibroblasts
# Method in brief: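 Collagen III biomarker quantified by ELISA in human lung fibroblast cultures 24 h after dosing. Activity fitted in the positive direction against DMSO as baseline.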
# [7] = read-out: Interleukin 17F (IL17F), IL17F (gene 112744); test: BSK_BT_xIL17F: BioMAP Diversity Plus: BT Assay for Interleukin 17F (IL17F) Biomarker Activity (AID 2284243); conditions: primary human B cells with PBMC
# Method in brief: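 Human B cells co-cultured with PBMC; secreted IL-17F quantified by LumineX xMAP 24 hours after chemical dosing. Activity fitted in the positive direction against DMSO negative control as baseline.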
# [8] = read-out: Actin alpha 1 (ACTA1), ACTA1 (gene 58); test: BSK_MyoF_ACTA1: BioMAP Diversity Plus: MyoF Assay for Actin alpha 1 (ACTA1) Biomarker Activity (AID 2284244); conditions: primary human lung fibroblasts
# Method in brief: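 Human lung fibroblasts (MyoF system) dosed with test chemical for 24 h; α-SMA measured by ELISA. Gain of signal fitted relative to DMSO negative control as baseline.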
# [9] = read-out: Interleukin 2 (IL2), IL2 (gene 3558); test: BSK_BT_xIL2: BioMAP Diversity Plus: BT Assay for Interleukin 2 (IL2) Biomarker Activity (AID 2284245); conditions: primary human B cells with PBMC
# Method in brief: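 Human B cells co-cultured with PBMC, exposed to test chemical for 24 h. Secreted IL-2 quantified by Luminex xMAP bead immunoassay; activity fitted in the positive direction relative to DMSO vehicle baseline.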
# [10] = read-out: Basic fibroblast growth factor (bFGF), FGF2 (gene 2247); test: BSK_MyoF_bFGF: BioMAP Diversity Plus: MyoF Assay for Basic fibroblast growth factor (bFGF) Biomarker Activity (AID 2284246); conditions: primary human lung fibroblasts
# Method in brief: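 Human lung fibroblasts were dosed with chemicals and bFGF was quantified by ELISA 24 h later. Activity was fitted in the gain-of-signal direction relative to DMSO as negative control and baseline. Parallel SRB total-protein staining tracked overt cytotoxicity.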
# [11] = read-out: Collagen IV, COL4A1 (gene 1282); test: BSK_MyoF_CollagenIV: BioMAP Diversity Plus: MyoF Assay for Collagen IV Biomarker Activity (AID 2284247); conditions: primary human lung fibroblasts
# Method in brief: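 Primary human lung fibroblasts were exposed to test chemicals and sampled 24 h after dosing. Collagen IV levels were measured by ELISA and fitted in the positive direction against DMSO as negative control and baseline.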
# [12] = read-out: Plasminogen activator inhibitor-1 (PAI1), SERPINE1 (gene 5054); test: BSK_MyoF_PAI1: BioMAP Diversity Plus: MyoF Assay for Plasminogen activator inhibitor-1 (PAI1) Biomarker Activity (AID 2284256); conditions: primary human lung fibroblasts;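 on outcome: PAI-1 protein level measured by ELISA in fibroblast cultures; PAI-1 read 24 h after compound addition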
# Method in brief: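 Human lung fibroblasts (MyoF system) were exposed to test chemicals for 24 h, then PAI-1 was quantified by ELISA. Activity was fitted in the positive (signal-gain) direction relative to DMSO vehicle as baseline.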
smiles,measurement,setting,value
CCCCCCCCCCCC,AC50,[1],20.2 µM (active) and 20.6 µM (active)
same,AC50,[2],9.41 µM (active) and 9.63 µM (active)
same,AC50,[3],8.55 µM (active) and 5.79 µM (active)
same,AC50,[4],20 µM (active) and 27.3 µM (active)
CC[N+](CC)(CC)Cc1ccccc1,outcome,[5],inactive
same,outcome,[6],inactive
same,outcome,[7],inactive
same,outcome,[8],inactive
same,outcome,[9],inactive
same,outcome,[10],inactive
same,outcome,[11],inactive
same,outcome,[12],inactive
COc1cc(OC)nc(NC(=O)NS(=O)(=O)Nc2ccccc2C(=O)N(C)C)n1,outcome,[5],inactive
same,outcome,[6],inactive
same,outcome,[7],inactive
same,outcome,[8],inactive
same,outcome,[9],inactive
same,outcome,[10],inactive
same,outcome,[11],inactive
same,outcome,[12],inactive
C[C@]12CC[C@@H]3c4ccc(O)cc4CC[C@H]3[C@@H]1C[C@@H](O)[C@@H]2O,outcome,[5],inactive
same,outcome,[6],inactive
same,outcome,[7],inactive
same,outcome,[8],inactive
same,outcome,[9],inactive
same,outcome,[10],inactive
same,outcome,[11],inactive
same,outcome,[12],inactive
CCCCCc1ccc(O)cc1,AC50,[5],24 µM (active)
same,AC50,[6],16.1 µM (active)
same,outcome,[7],inactive
same,AC50,[8],11.3 µM (active)
same,outcome,[9],inactive
same,AC50,[10],28 µM (active)
same,AC50,[11],20 µM (active)
same,AC50,[12],32.2 µM (active)
CC1=NN(c2ccccc2)C(=O)C1,outcome,[5],inactive
same,AC50,[6],3.97 µM (active)
same,outcome,[7],inactive
same,outcome,[8],inactive
same,outcome,[9],inactive
same,outcome,[10],inactive
same,outcome,[11],inactive
same,outcome,[12],inactive
Clc1ccc(Nc2nnc(Cc3ccncc3)c3ccccc23)cc1,outcome,[5],inactive
same,outcome,[6],inactive
same,outcome,[7],inactive
same,outcome,[8],inactive
same,outcome,[9],inactive
same,outcome,[10],inactive
same,outcome,[11],inactive
same,outcome,[12],inactive
O=C(NCc1ncc(C(F)(F)F)cc1Cl)c1c(Cl)cccc1Cl,outcome,[5],inactive
same,outcome,[6],inactive
same,AC50,[7],21 µM (active)
same,outcome,[8],inactive
same,AC50,[9],32.1 µM (active)
same,outcome,[10],inactive
same,outcome,[11],inactive
same,outcome,[12],inactive
CN(C)c1ccc(C(=C2C=CC(=[N+](C)C)C=C2)c2ccccc2)cc1,AC50,[5],0.0082 µM (active)
same,AC50,[6],0.164 µM (active)
same,AC50,[7],0.49 µM (active)
same,AC50,[8],1.06 µM (active)
same,AC50,[9],0.432 µM (active)
same,AC50,[10],0.647 µM (active)
same,AC50,[11],1.55 µM (active)
same,AC50,[12],0.675 µM (active)
COc1cccc(O)c1,outcome,[5],inactive
same,outcome,[6],inactive
same,outcome,[7],inactive
same,outcome,[8],inactive
same,outcome,[9],inactive
same,outcome,[10],inactive
same,outcome,[11],inactive
same,outcome,[12],inactive
O=C(NO)c1ccccc1,outcome,[5],inactive
same,outcome,[6],inactive
same,AC50,[7],19.2 µM (active)
same,outcome,[8],inactive
same,AC50,[9],19.2 µM (active)
same,outcome,[10],inactive
same,outcome,[11],inactive
same,outcome,[12],inactive
Oc1ccc(Cc2ccccc2O)cc1,outcome,[1],inactive
same,outcome,[2],inactive
same,outcome,[3],inactive
same,outcome,[4],inactive
CC(C)(C)c1ccc(O)c(O)c1,AC50,[5],27.4 µM (active)
same,AC50,[6],29.2 µM (active)
same,AC50,[7],26 µM (active)
same,AC50,[8],29.6 µM (active)
same,outcome,[9],inactive
same,AC50,[10],30.1 µM (active)
same,AC50,[11],16 µM (active)
same,AC50,[12],33.3 µM (active)
O=C1OC2(c3ccccc31)c1cc(I)c(O)c(I)c1Oc1c2cc(I)c(O)c1I,AC50,[5],5.89 µM (active)
same,outcome,[7],inactive
same,outcome,[8],inactive
same,outcome,[9],inactive
same,AC50,[10],9.75 µM (active)
same,AC50,[11],3.8 µM (active)
same,AC50,[12],2.72 µM (active)
CCCCCCCCCCCCCCCCCC[N+](C)(C)Cc1ccccc1,AC50,[5],1.02 µM (active)
same,AC50,[6],2.09 µM (active)
same,AC50,[7],2.42 µM (active)
same,AC50,[8],2.7 µM (active)
same,AC50,[9],1.97 µM (active)
same,AC50,[10],3.06 µM (active)
same,outcome,[11],inactive
same,AC50,[12],2.91 µM (active)

# From PubChem BioAssay (EPA / NIEHS)
